Reference: the supplement of paper PMC9262897, “Low-cost anti-mycobacterial drug discovery using engineered E. coli” (Nature Communications, 2022)
Where a name gives a salt, the structure may show the parent alone. ± gives the standard deviation of the averaged measurements.

Each compound was assayed on E. coli TESEC Mtb Alr (assay: growth (OD600 after 10 h); higher = more growth (less inhibition)). Conditions: arabinose 10000 nM; compound 0.1 mM; raw OD600 reference: median of DMSO wells 0.264, cell-free background 0.041.
Method: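 TESEC Mtb Alr E. coli, or the Alr+ wild-type control, in 384-well plates with Prestwick library compounds at 0.1 mM and 1% DMSO, across arabinose induction levels of 1E3 to 1E7 nM. Growth is read as OD600 after 10 h at 37 °C in triplicate biological replicates.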

| SMILES | growth |
| --- | --- |
| CCN1CCCC1CNC(=O)c1cc(S(N)(=O)=O)ccc1OC (stereo not drawn) [Sulpiride] | 0.248 ± 0.0039 |
| COc1ncnc(NS(=O)(=O)c2ccc(N)cc2)c1OC [Sulfadoxine] | 0.251 ± 0.0051 |
| C[C@@H]1C[C@H]2[C@@H]3C[C@H](F)C4=CC(=O)C=C[C@]4(C)[C@@]3(Cl)[C@@H](O)C[C@]2(C)[C@H]1C(=O)COC(=O)C(C)(C)C [Clocortolone pivalate] | 0.29 ± 0.013 |

Same assay, conditions: arabinose 100000 nM; compound 0.1 mM; raw OD600 reference: median of DMSO wells 0.201, cell-free background 0.041

| SMILES | growth |
| --- | --- |
| O=C1OC(CN2CCOCC2)CN1/N=C/c1ccc([N+](=O)[O-])o1 (stereo not drawn) [Furaltadone hydrochloride] | 0.04173 ± 5.8e-05 |
| CN(C)CCCN1c2ccccc2CCc2ccccc21 [Imipramine hydrochloride] | 0.212 ± 0.014 |
| CCOC(=O)O[C@]1(C(=O)OCCl)CC[C@H]2[C@@H]3CCC4=CC(=O)C=C[C@]4(C)[C@H]3[C@@H](O)C[C@@]21C [Loteprednol etabonate] | 0.196 ± 0.028 |
| CCCNC(C)C(=O)Nc1ccccc1C (stereo not drawn) [Prilocaine hydrochloride] | 0.1867 ± 0.0018 |
| NS(=O)(=O)c1cc2c(cc1Cl)NCNS2(=O)=O [Hydrochlorothiazide] | 0.234 ± 0.011 |
| Cc1cc2c(s1)Nc1ccccc1N=C2N1CCN(C)CC1 [Olanzapine] | 0.183 ± 0.015 |
| Nc1ccc(C(=O)O)c(O)c1 [4-aminosalicylic acid] | 0.201 ± 0.017 |
| CC(=O)Oc1ccc(C(c2ccc(OC(C)=O)cc2)c2ccccn2)cc1 [Bisacodyl] | 0.219 ± 0.031 |
| CN(Cc1cnc2nc(N)nc(N)c2n1)c1ccc(C(=O)N[C@@H](CCC(=O)O)C(=O)O)cc1 (racemic) [Amethopterin (R,S)] | 0.206 ± 0.049 |
| CC(C(=O)O)c1ccc(C(=O)c2ccccc2)s1 (stereo not drawn) [Tiaprofenic acid] | 0.201 ± 0.019 |
| Nc1c2ccccc2nc2ccccc12 [Aminacrine] | 0.043 ± 0.0015 |
| CCCC(CCC)C(=O)O [Valproic acid] | 0.22 ± 0.02 |
| Cc1[nH]cnc1CN1CCc2c(c3ccccc3n2C)C1=O [Alosetron hydrochloride] | 0.225 ± 0.0049 |
| CN(C)c1nc(N(C)C)nc(N(C)C)n1 [Altretamine] | 0.209 ± 0.0047 |
| Cc1nnc(NS(=O)(=O)c2ccc(N)cc2)s1 [Sulfamethizole] | 0.211 ± 0.032 |
| CCC1=C(C)CN(C(=O)NCCc2ccc(S(=O)(=O)NC(=O)N[C@H]3CC[C@H](C)CC3)cc2)C1=O [Glimepiride] | 0.161 ± 0.0087 |
| CC1CC(OC(=O)c2ccccc2O)CC(C)(C)C1 (stereo not drawn) [Homosalate] | 0.199 ± 0.03 |
| CCCN(CCC)C(=O)C(CCC(=O)O)NC(=O)c1ccccc1 (stereo not drawn) [Proglumide] | 0.22 ± 0.025 |
| NCCc1ccc(O)c(O)c1 [Dopamine hydrochloride] | 0.201 ± 0.021 |
| OCCN1CCN(CCCN2c3ccccc3Sc3ccc(Cl)cc32)CC1 [Perphenazine] | 0.0431 ± 0.0021 |

| SMILES | growth |
| --- | --- |
| CCN(CC)CCOC(=O)C1(C2CCCCC2)CCCCC1 [Dicyclomine hydrochloride] | 0.157 ± 0.016 |
| Cc1cc(-c2ccccc2)nnc1NCCN1CCOCC1 [Minaprine dihydrochloride] | 0.182 ± 0.012 |
| CCC1(C)CC(=O)NC1=O (stereo not drawn) [Ethosuximide] | 0.219 ± 0.016 |
| COc1nc(C)nc(Cl)c1NC1=NCCN1 [Moxonidine] | 0.18 ± 0.013 |
| COC(=O)Nc1nc2cc(C(=O)c3cccs3)ccc2[nH]1 [Nocodazole] | 0.211 ± 0.0085 |
| CCN(CC)C(=O)/C(C#N)=C/c1cc(O)c(O)c([N+](=O)[O-])c1 [Entacapone] | 0.0534 ± 0.0015 |
| CCN(CC)CCOC(=O)C(c1ccccc1)C1CCCCC1 (stereo not drawn) [Drofenine hydrochloride] | 0.16 ± 0.0022 |
| Cc1c(Cl)cccc1Nc1ncccc1C(=O)O [Clonixin Lysinate] | 0.173 ± 0.0047 |
| Cn1cnc2c1c(=O)[nH]c(=O)n2C [Theobromine] | 0.218 ± 0.02 |
| COc1cc(N)c(Cl)cc1C(=O)NC1CCN(Cc2ccccc2)CC1 [Clebopride maleate] | 0.171 ± 0.016 |
| CCN1CCN(c2cc3c(cc2F)c(=O)c(C(=O)O)cn3C2CC2)CC1 [Enrofloxacin] | 0.0406 ± 0.0012 |
| Nc1ccn([C@H]2CC[C@@H](CO)O2)c(=O)n1 [Zalcitabine] | 0.198 ± 0.035 |
| COCCOC(=O)C1=C(C)NC(C)=C(C(=O)OC(C)C)C1c1cccc([N+](=O)[O-])c1 (stereo not drawn) [Nimodipine] | 0.154 ± 0.0027 |
| C[C@H]1O[C@@H](O[C@H]2[C@@H](O)C[C@H](O[C@H]3[C@@H](O)C[C@H](O[C@H]4CC[C@@]5(C)[C@H](CC[C@@H]6[C@@H]5C[C@@H](O)[C@]5(C)[C@@H](C7=CC(=O)OC7)CC[C@]65O)C4)O[C@@H]3C)O[C@@H]2C)C[C@H](O)[C@@H]1O [Digoxin] | 0.2 ± 0.0092 |
| COc1cccc2c1C(=O)c1c(O)c3c(c(O)c1C2=O)C[C@@](O)(C(C)=O)C[C@@H]3O[C@H]1C[C@H](N)[C@H](O)[C@H](C)O1 [Daunorubicin hydrochloride] | 0.0446 ± 0.001 |
| O=C(CCNNC(=O)c1ccncc1)NCc1ccccc1 [Nialamide] | 0.193 ± 0.018 |
| CC(=O)S[C@@H]1CC2=CC(=O)CC[C@]2(C)[C@H]2CC[C@@]3(C)[C@@H](CC[C@@]34CCC(=O)O4)[C@H]12 [Spironolactone] | 0.0921 ± 0.027 |
| CCN1CCCC1CNC(=O)c1cc(S(N)(=O)=O)ccc1OC (stereo not drawn) [Sulpiride] | 0.198 ± 0.02 |
| COc1ncnc(NS(=O)(=O)c2ccc(N)cc2)c1OC [Sulfadoxine] | 0.192 ± 0.021 |
| C[C@@H]1C[C@H]2[C@@H]3C[C@H](F)C4=CC(=O)C=C[C@]4(C)[C@@]3(Cl)[C@@H](O)C[C@]2(C)[C@H]1C(=O)COC(=O)C(C)(C)C [Clocortolone pivalate] | 0.206 ± 0.031 |
